37 compounds from PubChem BioAssay (NCI) can be followed below.

The panel holds about 83,000 compounds, 20% with a hit somewhere; the sample as a whole holds those more often.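 Interpretation: 100, growth as untreated; towards 0, rising growth inhibition; 0, no net growth; 0 to -100, cell death. Compounds scoring below 10 were considered active.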 Unmarked numbers belong to inactive results. The source made the active and inactive calls.

The assay deals with MDA-MB-468 breast. Description: NCI-60 one-dose screen, 48 h (100 = growth as untreated, 0 = no growth, -100 = all killed). Particulars: 10 µM unless noted.
In the case of `CC1/C=C/C=C/C=C/C=C/C=C/C=C/C=C/C(O[C@@H]2O[C@H](C)[C@H](O)[C@@H](O)[C@@H]2N)CC(O)C(C(=O)O)C(O)CC(=O)CC(O)CC(O)CC(O)CC(=O)CCCC(=O)CC(=O)OC1C(C)CC(C)C(O)CC(=O)c1ccc(N)cc1` (some centres not stated), the growth was -89.7% (active). For the compound `O=C1OC(c2ccccc2)=N/C1=C\c1ccc([N+](=O)[O-])cc1`, the growth was 94.6%. For `COc1cc2c(O)n(CCCN3CCOCC3)c3c4cnc5cccc(c(=O)c3c2cc1OC)c54`, the growth was 47.1%. The same measure for `CN([N-]C(=O)CC(=O)[N-]N(C)C(=S)c1ccccc1)C(=S)c1ccccc1.[Cu+2]`: -58% (active). Consider `CC(=O)NC1=C(C#N)C(c2ccccc2Cl)c2c(ccc3ccccc23)O1` (configuration not stated), for which the growth is 14%. `Cc1c(Cl)cccc1NC(=O)c1sc2nc3c(cc2c1N)COCC3`: the growth was 17.7%. As for `CNC(=S)Sc1ccc([N+](=O)[O-])cc1[N+](=O)[O-]`, the growth is 35.6%. The same measure for `Cc1sc2ncn(CC(=O)Nc3ccc(S(N)(=O)=O)cc3)c(=O)c2c1C`: 104%; for `O=C(NNC(=O)N1c2ccccc2C=Cc2ccccc21)c1ccccc1`: 98.9%; for `C[C@@H]1CCC2=C(CCC[C@]2(C)C(=O)O)[C@@]1(C)CCc1ccoc1`: 95.4%. Consider `COc1ccc(C2CC(c3cccc(Nc4ccncc4)c3)=NN2c2cc(Cl)cc(Cl)c2)cc1` (configuration not stated), for which the growth is 43.3%. For the compound `CCn1c(Cc2ccccc2Nc2c(Cl)cccc2Cl)nnc1SCC(=O)NN1C(=O)/C(=C/c2cccc(OC)c2OC)SC1=S`, the growth is 99.5%. Then `Cn1cc(-c2nn3cc(-c4cccnc4)nc3s2)c2cc(F)ccc21`, with 66.3%; and `Cn1c2nc3ccccc3c-2cc2ccccc21`, with 41.3%; and `O=C(O)c1ccc(-n2cc(/C=N/Nc3ccccc3F)c(-c3ccc(O)cc3)n2)cc1`, with 78.3%. Then `CC(=O)N(CCCCCCN(C(C)=O)C(C)=O)C(C)=O`, with 99.2% [100 µM]; and `S=C=Nc1ccc2ccccc2c1`, with 97.3%. The same measure for `c1ccc(-c2c(-c3ccccc3)[n+](Cc3ccc4ccccc4c3)cn2Cc2ccc3ccccc3c2)cc1`: -85% (active); for `CC(Cc1cccc2ccccc12)C(N)=O` (configuration not stated): 110%. As to `C[n+]1cccc(CC(=O)NO)c1`, the growth was 88.3%.

As to `CN1CCCN(C(c2ccccc2)c2ccc(Cl)cc2)CC1` (configuration not stated), the growth is 83.1%. Consider `O=C(CCCN1CCC(O)(c2ccc(Br)cc2)CC1)c1ccc(F)cc1`, for which the growth is 49.2%. As for `COc1cc(-c2cc(-c3nc4ccc(F)cc4[nH]3)[nH]n2)cc(OC)c1OC`, the growth was 16.6%. Turning to `CCc1ccc(Nc2cc(C)nc3nc(C)nn23)cc1`, the growth was -87.8% (active). On to `CC(C)N1C(=O)S/C(=C2/SC(=O)N(C(C)C)C2=O)C1=O`, for which the growth is 94.5%.

Take `Clc1ccccc1-c1nc(Nc2nc3ccccc3s2)nc(C(Cl)(Cl)Cl)n1`: the growth is -24.6% (active). The same measure for `NC(=S)N/N=C(/C=C/c1cn(-c2ccccc2)nc1-c1ccc(Cl)cc1)c1cc2ccccc2oc1=O`: 52.2%; for `Cc1cccc(Cl)c1NC(=O)c1ccc2nc(NC(=O)NCCN(C)C)sc2c1`: 30.6%. The same measure for `COc1cc(NC(=O)c2cccc(-c3cc(=O)c4c(OC)c(OC)c(OC)cc4o3)c2)cc(OC)c1OC`: 47.4%; for `C=C(C)[C@@H]1CC[C@]2(C)[C@H](CC[C@@H]3[C@@H]([C@@](C)(O)CCC=C(C)C)CC[C@]32C)[C@@]1(C)CCC(=O)N1CCN(C)CC1`: -82.2% [100 µM] (active).

Turning to `O=S(=O)(NCCNc1nccc(-c2c(-c3cccc(O)c3)nc3sccn23)n1)c1ccc(F)cc1`, the growth was 64.8%. Then `CC(O)c1cc[cH-]c1.[Fe+2].c1cc[cH-]c1` (configuration not stated), with 94.5%; and `CCN(CC)CCN1C(=O)c2c(c(C)c3c(oc4cc(OC)ccc43)c2C)C1=O`, with 114%; and `Cn1cc(CNc2nc3ccc(OC/C(=C/F)CN)cc3o2)ccc1=O`, with 107%. With `CN1CCN(Cc2ccc(NC(=O)c3cncc(C#Cc4cncn5ccnc45)c3)cc2C(F)(F)F)CC1`, the growth was 125%. On to `O=C(CCCC(=O)Nc1ccc(-n2nnc3cc(Cl)c(Cl)cc32)cc1)Nc1ccc(-n2nnc3cc(Cl)c(Cl)cc32)cc1`, for which the growth is 18.9%.

With `O=C(CCCCN1CCOCC1)Nc1ccc(Cn2nnc3c2C(=O)c2nnn(Cc4ccc(NC(=O)CCCCN5CCOCC5)cc4)c2C3=O)cc1`, the growth is -76.9% (active).
